Bioassay records as filed in PubChem.
SARS PLP yeast: inhibitors of SARS-CoV papain-like protease in yeast; S. cerevisiae expressing SARS-CoV PLpro, growth rescue; Potency, µM (titrated, usually from 32.9 µM), usual class: activators; 0.19% of 330,000 active; AID 485353; calls by dose curve; note: nearly all actives have a fitted effect of over 55% in size
AmpC detergent: inhibitors of E. coli AmpC beta-lactamase with detergent. Potency, µM (highest dose often 114 µM), actives largely listed as inhibitors. 0.041% of 370,000 active. AmpC hydrolysis of nitrocefin, absorbance 480 nm, 0.01% Triton. P00811; note: nearly all actives have a fitted effect of over 25% in size
Target sequence (P00811 whole entry, looked up): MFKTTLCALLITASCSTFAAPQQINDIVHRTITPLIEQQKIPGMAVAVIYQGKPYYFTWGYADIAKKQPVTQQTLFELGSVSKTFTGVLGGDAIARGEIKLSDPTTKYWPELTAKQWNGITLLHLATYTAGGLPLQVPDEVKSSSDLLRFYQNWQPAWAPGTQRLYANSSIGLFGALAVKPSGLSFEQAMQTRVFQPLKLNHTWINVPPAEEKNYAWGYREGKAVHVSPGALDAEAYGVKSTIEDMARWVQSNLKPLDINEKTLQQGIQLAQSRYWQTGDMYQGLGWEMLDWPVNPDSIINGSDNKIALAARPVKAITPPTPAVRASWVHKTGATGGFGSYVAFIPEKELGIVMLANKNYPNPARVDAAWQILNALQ
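AmpC (5.3 nM in the dispensed reagent) in 20 mM phosphate pH 7.0 with 0.01% (detergent screen) or 0.0001% Triton X-100 was preincubated with compounds for 15 min at room temperature. Nitrocefin was then added from an 800 uM solution, and hydrolysis was followed at 480 nm.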
Pf growth 96h: P. falciparum growth inhibition at 96 hours; 6.9% of 320,000 active; P. falciparum luciferase reporter growth, 96 h; Potency, µM (top dose mostly 28.7 µM), usual class: inhibitors
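Luminescence readout: decreased luciferase signal marks inhibited growth of reporter-expressing P. falciparum in infected red cells (2% hematocrit, 0.05% parasitemia final), exposed to compound two generations (96 h, 37 C, 5% CO2).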
Pf growth 48h: inhibits P. falciparum growth in the first generation, 48 h. 5.9% of 310,000 active. AID 504832. Potency, µM (highest dose often 28.7 µM), most hits filed as inhibitors. P. falciparum luciferase growth in erythrocytes, 48 h
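Growth was read as firefly luciferase luminescence after a 48 h, 37 C, 5% CO2 exposure of compounds to reporter-bearing P. falciparum cultures (0.1% parasitemia, 2% hematocrit final) in Albumax-supplemented RPMI 1640.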
AmpC inh no detg: blocks E. coli AmpC beta-lactamase in detergent-free assay. P00811. AmpC nitrocefin hydrolysis, absorbance 480 nm, 0.0001% Triton. Potency, µM (doses to about 57.1 µM), most hits filed as inhibitors. 0.52% of 330,000 active. AID 485341; note: nearly all actives have a fitted effect of over 20% in size
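20 mM phosphate pH 7.0 + 0.01% (detergent screen) or 0.0001% Triton X-100; 5.3 nM AmpC reagent; cpd preinc 15 min RT; nitrocefin (800 uM stock) to start; A480 q20 s × 4 min; Activity was normalised to no-enzyme and no-compound control wells.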
Sm TGR block: S. mansoni TGR enzyme inhibition. Q962Y6. purified TGR, DTNB reduction, TNB absorbance 405 nm. Potency, µM (doses to about 114 µM), actives largely listed as inhibitors. 3% of 360,000 active. AID 485364; note: nearly all actives have a fitted effect of over 60% in size
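First, TGR (20 nM dispensed) and NADPH were mixed with compound. Second, a 15 min room-temperature incubation followed. Third, further NADPH and then DTNB were added to start the reaction. Finally, TNB absorbance was monitored kinetically.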
Hits are given with their value; – = inactive; ? = inconclusive; · = no result given; [ ] = dose if it differs, or a comment. Most compounds without a hit are left out; they make up all but 12% or so of the library. Unless noted, calls come from the whole dose curve; as a rule, active = well fitted curve in the direction sought with a large enough effect; inconclusive = small, poorly fitted or top-dose-only effect, or another doubt; inactive = no such curve, though single readings can be large; an effect the other way counts as inactive or inconclusive.

SMILES | SARS PLP yeast | AmpC detergent | Pf growth 96h | Pf growth 48h | AmpC inh no detg | Sm TGR block
CCOC(=O)N1CCN(c2nc(-c3ccccc3)c3cc(C)ccc3n2)CC1 | – | – | ? | 10.4µM | – | –
COc1cccc(Nc2nc3ccc(C(=O)c4ccccc4)cc3n3c(C)nnc23)c1 | · | – | · | · | · | –
CCCn1c(=O)c2c(C(F)(F)F)cc(-c3ccco3)nc2n(CCC)c1=O | – | ? | · | – | – | –
CC(C)NC(=O)CCn1ccc2cc(S(=O)(=O)N3CCCC3)ccc21 | – | – | – | – | – | –
CCN(CCCNC(=O)c1nn(C)c2c1CS(=O)(=O)c1ccccc1-2)Cc1ccccc1 | – | – | – | – | – | –
O=S(=O)(c1ccc(S(=O)(=O)N2CCC3(CC2)OCCO3)cc1)N1CCCC1 | – | – | – | ? | – | –
O=C(C1=C(O)C(=O)N(CCc2ccccc2)C1c1cccnc1)c1ccco1 (stereo unspecified) | – | – | – | 6.57µM | – | –
CCc1ccc(-c2nn(CC(=O)Nc3ccccc3C)c3c2cnc2ccc(C)cc23)cc1 | · | – | · | · | · | –
Cc1sc2nc(CN3CCCC3)nc(N3CCN(S(=O)(=O)c4cccs4)CC3)c2c1C | – | ? | ? | ? | – | –
CCOC(=O)CSc1nnc(-c2ccc(S(=O)(=O)N3CCOCC3)cc2)n1-c1ccccc1 | – | – | · | 7.4µM | – | –
COc1cc(/C=C/C(=O)Nc2cccc(S(=O)(=O)NC3=NCCCCC3)c2)ccc1OCC#N | – | – | ? | 10µM | – | –
NCc1nc2cccnc2n1Cc1ccccc1Cl | · | – | · | · | · | –
O=C(NC1CC2CCCC(C1)N2S(=O)(=O)c1ccccc1)c1ccco1 (stereo unspecified) | ? | – | – | ? | – | ?
O=C(O)Cc1nc(-c2cccnc2)sc1-c1ccc(Br)cc1 | – | – | ? | ? | – | 11.2µM
Cc1cc(C)[n+](C2C3CC4CC(C3)CC2C4)o1 (stereo unspecified) | – | – | 1.85µM | ? | – | –
COC(=O)C1=C(c2ccccc2OCc2ccccc2)C[C@@H]2CC[C@H]1N2C(=O)NCc1ccc(N(C)C)cc1 | – | – | ? | 6.57µM | – | –
Cc1ccc2c(c1)C1CN(C)CCC1N2C(=O)COc1ccccc1F (stereo unspecified) | – | – | 12µM | ? | – | –
Cc1cccc(N2CCN(S(=O)(=O)c3ccc(F)c(C(=O)Nc4ccc(C(C)C)cc4)c3)CC2)c1C | · | – | · | · | · | –
CCN1CCN(C(=O)c2cc(S(=O)(=O)N3CCCCC3)ccc2Cl)CC1 | – | ? | 10µM | – | – | –
O=C(Nc1ccc(F)c(Cl)c1)C1CCCCC1 | – | – | – | – | – | –
CN1CCN(c2c(F)cc3c(=O)c(C(=O)O)cn4c3c2SCC4)CC1 | – | ? | 5.22µM | ? | – | –
FC(F)(F)c1cccc(N2CCN(C(=S)NC3CCCC3)CC2)c1 | – | – | 13µM | ? | 0.25µM | –
Cc1cc2nc3n(c2cc1C)CC1CC(C(=O)NCc2ccco2)N(C)C31 (stereo unspecified) | – | – | ? | ? | – | –
Cc1ccc(C(C)C)c(OCCCN(C)Cc2ccccc2)c1 | – | – | ? | 13µM | – | –
COC(=O)c1c(NC(=O)CN2CCN(c3ccccc3)CC2)c2c(C)cccc2n1C | – | – | 5.9µM | · | – | –[11.4 µM]
SMILES | SARS PLP yeast | AmpC detergent | Pf growth 96h | Pf growth 48h | AmpC inh no detg | Sm TGR block
CN(C)c1ccc(/C=C/C=C/c2sc3ccccc3[n+]2C)cc1 | – | – | – | – | – | –
CN(C)c1ccc(NC(=O)c2ccc([N+](=O)[O-])cc2Cl)cc1 | – | 100µM | – | – | – | –
CC(C)(C)NC(=O)CSc1nc2ccc(NC(=O)CSc3nnnn3Cc3ccccc3)cc2s1 | – | – | 4.7µM | · | – | –
COc1ccc(S(=O)(=O)NCC(c2ccco2)S(=O)(=O)c2cccs2)cc1C (stereo unspecified) | · | – | · | · | · | 0.1µM
CCOc1cc2[nH]c(=S)n(CCCOC)c(=O)c2cc1OCC | – | – | 6.6µM | – | – | –
Cc1ccc(O)c(-c2cc(C(=O)Nc3ccc(S(=O)(=O)Nc4nc(C)cc(C)n4)cc3)[nH]n2)c1 | – | ? | 13µM | ? | – | –
COc1ccc(C(=O)c2cn(Cc3cccc(C)c3)c3cc4c(cc3c2=O)OCCO4)cc1OC | · | – | · | · | · | –
CCN(/N=C/C=C/c1ccccc1)c1cc(=O)n(C)c(=O)[nH]1 | – | ? | 7.4µM | ? | – | –
C/C(=N/NC(=O)c1ccc(Br)s1)c1cccnc1 | – | ? | 7.4µM | – | – | –
NC(N)=NC(N)=Nc1cccc(Cl)c1 | – | – | 10µM | ? | – | –
O=C(CSc1nccc(=O)[nH]1)NCc1ccc(Cl)cc1 | – | – | – | – | – | –
Cc1ccc(O)c(-c2[nH]ncc2C(=O)c2ccc(Br)cc2)c1 | – | – | – | ? | 5µM | –
O=C(O)[C@@H]1[C@@H]2C[C@H]3c4[nH]c5ccccc5c4CCN3C[C@@H]2CC[C@@H]1O | · | · | 5.73µM | ? | · | ·
COc1ccc(-c2ncncc2-c2csc(C)n2)c(O)c1OC | – | – | · | – | – | –
C/C(=N\Nc1ccc(Cl)cc1)c1c(O)cc(C)oc1=O | – | ? | – | – | – | 22µM
COc1ccc(CNC(=O)c2c([S-])n(-c3ccc(C)cc3)c3cccc[n+]23)cc1 | – | – | 10µM | ? | – | –
O=C(O)CCC(=O)Nc1cccc(-c2nc3ccccc3o2)c1 | – | – | – | – | – | –
CCN1CCc2c(sc(NC(=O)COc3ccccc3)c2C(=O)OC)C1 | – | ? | – | 15µM | – | –
Cc1ccc(C(=O)c2cc([N+](=O)[O-])ccc2N2CCOCC2)cc1C | – | – | ? | – | – | –
O=C(NNC(=S)Nc1ccc(Cl)cc1Cl)c1ccncc1 | – | ? | 4.1µM | – | – | –
CC(=O)c1ccc(NC(=O)CCCC(=O)c2ccccc2)cc1 | – | ? | – | – | – | –
COc1cc(-c2cccc([C@H]3[C@@H]4C=CC[C@@H](C)[C@@H]4C(=O)N3Cc3ccccc3)c2)cc(OC)c1OC | – | · | · | · | – | ·
CCOc1ccc(NC(=O)c2cn3c4c(ccc(Cl)c4c2=O)OC(C)C3)cc1 (stereo unspecified) | · | – | · | · | · | –
CCOC(=O)C1CCCN(C(=O)c2ccc(C)c(NC(=O)C3=C(C)OCCS3)c2)C1 (stereo unspecified) | – | – | – | – | – | –
COc1cccc(CCc2nnc(CCC(=O)NC(C)Cc3cccs3)o2)c1 (stereo unspecified) | – | – | – | – | – | –
O=C(CN1CCN(c2ccccn2)CC1)Nc1ccccc1F | – | – | ? | – | – | –
